# ChEMBL document CHEMBL2218924, “A broad activity screen in support of a chemogenomic map for kinase signalling research and drug discovery” (Biochem J, 2013)
# Tests used:
# [1] = molecular target: T1, Serine/threonine-protein kinase TBK1 (Homo sapiens) (UniProt Q9UHD2); details: at 10 µM
# T1 sequence (whole entry): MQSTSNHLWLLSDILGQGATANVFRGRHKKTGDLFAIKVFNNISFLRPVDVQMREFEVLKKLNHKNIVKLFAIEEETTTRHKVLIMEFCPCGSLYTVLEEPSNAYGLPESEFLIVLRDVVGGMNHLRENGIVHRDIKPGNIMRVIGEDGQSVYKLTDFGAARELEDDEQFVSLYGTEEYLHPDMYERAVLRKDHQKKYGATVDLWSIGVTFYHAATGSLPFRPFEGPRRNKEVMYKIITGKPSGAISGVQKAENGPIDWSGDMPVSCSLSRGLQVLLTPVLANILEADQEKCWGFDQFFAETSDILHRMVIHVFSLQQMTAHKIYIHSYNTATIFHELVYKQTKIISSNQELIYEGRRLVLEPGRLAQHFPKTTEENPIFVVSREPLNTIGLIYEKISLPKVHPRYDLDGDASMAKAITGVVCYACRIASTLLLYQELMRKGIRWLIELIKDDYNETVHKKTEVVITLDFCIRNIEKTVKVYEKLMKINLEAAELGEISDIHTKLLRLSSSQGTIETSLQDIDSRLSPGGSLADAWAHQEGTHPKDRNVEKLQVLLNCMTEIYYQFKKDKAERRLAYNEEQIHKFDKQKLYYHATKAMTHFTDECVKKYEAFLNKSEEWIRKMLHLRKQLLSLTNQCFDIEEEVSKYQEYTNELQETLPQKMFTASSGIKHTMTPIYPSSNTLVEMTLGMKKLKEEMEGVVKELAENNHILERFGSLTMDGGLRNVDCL
# [2] = molecular target: T2, TGF-beta receptor type-1 (Homo sapiens) (UniProt P36897); details: at 1 µM
# T2 sequence (whole entry): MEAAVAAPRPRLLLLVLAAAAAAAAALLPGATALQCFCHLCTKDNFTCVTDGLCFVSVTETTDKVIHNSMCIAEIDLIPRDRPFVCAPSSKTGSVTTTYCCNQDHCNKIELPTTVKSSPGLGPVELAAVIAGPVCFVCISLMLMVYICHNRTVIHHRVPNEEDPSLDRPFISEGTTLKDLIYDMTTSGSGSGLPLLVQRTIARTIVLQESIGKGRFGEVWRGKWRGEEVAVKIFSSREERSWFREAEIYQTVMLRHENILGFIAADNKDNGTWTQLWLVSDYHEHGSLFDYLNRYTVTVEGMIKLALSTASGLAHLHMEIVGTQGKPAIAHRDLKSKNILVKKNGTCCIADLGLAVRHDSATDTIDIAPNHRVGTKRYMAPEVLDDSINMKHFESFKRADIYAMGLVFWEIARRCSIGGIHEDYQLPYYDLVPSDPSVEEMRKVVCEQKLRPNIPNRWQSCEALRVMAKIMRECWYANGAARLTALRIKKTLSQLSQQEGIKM
# [3] = molecular target: T2, TGF-beta receptor type-1 (Homo sapiens); details: at 10 µM
# [4] = molecular target: Insulin-like growth factor 1 receptor (Homo sapiens) (UniProt P08069); details: at 1 µM
# [5] = molecular target: Insulin-like growth factor 1 receptor (Homo sapiens) (UniProt P08069); details: at 10 µM
# [6] = molecular target: T3, Inhibitor of nuclear factor kappa-B kinase subunit alpha (Homo sapiens) (UniProt O15111); details: at 1 µM
# T3 sequence (whole entry): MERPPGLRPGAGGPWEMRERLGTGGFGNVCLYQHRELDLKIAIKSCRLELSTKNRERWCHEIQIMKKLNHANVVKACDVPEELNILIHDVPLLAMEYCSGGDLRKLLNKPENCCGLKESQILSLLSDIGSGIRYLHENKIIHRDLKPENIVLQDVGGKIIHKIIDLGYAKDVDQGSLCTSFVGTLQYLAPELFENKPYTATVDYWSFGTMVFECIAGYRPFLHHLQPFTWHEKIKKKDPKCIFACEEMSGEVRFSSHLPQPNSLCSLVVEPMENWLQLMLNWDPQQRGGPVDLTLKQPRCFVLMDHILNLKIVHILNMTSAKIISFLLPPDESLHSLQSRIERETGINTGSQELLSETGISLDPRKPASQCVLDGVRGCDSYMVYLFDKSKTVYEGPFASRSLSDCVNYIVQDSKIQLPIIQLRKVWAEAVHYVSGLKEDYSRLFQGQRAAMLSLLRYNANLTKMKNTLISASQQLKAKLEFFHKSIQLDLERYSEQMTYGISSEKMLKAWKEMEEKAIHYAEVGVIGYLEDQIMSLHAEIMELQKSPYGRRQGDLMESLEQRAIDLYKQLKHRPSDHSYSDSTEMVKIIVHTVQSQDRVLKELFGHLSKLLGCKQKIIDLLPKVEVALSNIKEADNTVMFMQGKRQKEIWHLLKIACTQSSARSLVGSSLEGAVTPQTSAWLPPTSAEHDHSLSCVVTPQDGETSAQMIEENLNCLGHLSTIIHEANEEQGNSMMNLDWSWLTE
# [7] = molecular target: T3, Inhibitor of nuclear factor kappa-B kinase subunit alpha (Homo sapiens); details: at 10 µM
# [8] = molecular target: T4, Inhibitor of nuclear factor kappa-B kinase subunit beta (Homo sapiens) (UniProt O14920); details: at 1 µM
# T4 sequence (whole entry): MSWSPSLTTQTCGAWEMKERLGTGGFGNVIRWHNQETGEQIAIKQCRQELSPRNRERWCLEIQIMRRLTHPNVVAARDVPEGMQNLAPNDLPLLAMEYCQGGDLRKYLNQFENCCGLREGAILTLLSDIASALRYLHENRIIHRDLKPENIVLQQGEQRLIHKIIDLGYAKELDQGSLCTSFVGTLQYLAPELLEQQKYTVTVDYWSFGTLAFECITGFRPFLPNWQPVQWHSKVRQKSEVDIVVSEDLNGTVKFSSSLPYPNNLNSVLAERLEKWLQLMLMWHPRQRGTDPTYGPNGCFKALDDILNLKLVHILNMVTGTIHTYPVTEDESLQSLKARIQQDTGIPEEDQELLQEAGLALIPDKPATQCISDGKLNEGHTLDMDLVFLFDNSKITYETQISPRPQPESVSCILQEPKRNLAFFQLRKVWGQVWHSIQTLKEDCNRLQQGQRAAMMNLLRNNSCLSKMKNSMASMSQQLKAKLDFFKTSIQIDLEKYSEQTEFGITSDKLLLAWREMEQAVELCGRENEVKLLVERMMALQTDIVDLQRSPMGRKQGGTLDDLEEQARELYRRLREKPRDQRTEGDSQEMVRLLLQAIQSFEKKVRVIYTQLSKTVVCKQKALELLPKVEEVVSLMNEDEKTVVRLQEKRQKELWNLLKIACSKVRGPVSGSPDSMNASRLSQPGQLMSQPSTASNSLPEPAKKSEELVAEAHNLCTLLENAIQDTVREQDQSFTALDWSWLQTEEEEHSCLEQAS
# [9] = molecular target: T4, Inhibitor of nuclear factor kappa-B kinase subunit beta (Homo sapiens); details: at 10 µM
# [10] = molecular target: Insulin receptor (Homo sapiens) (UniProt P06213); details: at 1 µM
# Chain of Insulin receptor (Homo sapiens) (P06213 28-758 limits assumed): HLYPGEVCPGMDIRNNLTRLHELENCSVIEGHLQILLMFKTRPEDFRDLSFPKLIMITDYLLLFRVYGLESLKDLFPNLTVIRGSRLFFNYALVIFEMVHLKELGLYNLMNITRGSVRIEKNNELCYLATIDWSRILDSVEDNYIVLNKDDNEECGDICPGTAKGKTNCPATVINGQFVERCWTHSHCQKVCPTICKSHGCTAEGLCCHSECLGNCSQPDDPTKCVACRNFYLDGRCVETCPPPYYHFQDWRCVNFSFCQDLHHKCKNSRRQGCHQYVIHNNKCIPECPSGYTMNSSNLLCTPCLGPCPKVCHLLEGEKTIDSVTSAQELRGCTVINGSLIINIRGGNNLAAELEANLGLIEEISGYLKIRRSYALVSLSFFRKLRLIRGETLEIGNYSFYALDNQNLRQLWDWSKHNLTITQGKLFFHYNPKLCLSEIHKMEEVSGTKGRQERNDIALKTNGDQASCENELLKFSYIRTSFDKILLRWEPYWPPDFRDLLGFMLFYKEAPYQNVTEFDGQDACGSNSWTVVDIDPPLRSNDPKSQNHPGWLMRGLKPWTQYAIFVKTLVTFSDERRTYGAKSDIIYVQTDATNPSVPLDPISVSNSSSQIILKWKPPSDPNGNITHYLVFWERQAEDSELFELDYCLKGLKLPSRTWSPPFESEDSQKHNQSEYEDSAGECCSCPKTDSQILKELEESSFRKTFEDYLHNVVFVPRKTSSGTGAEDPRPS
# Chain of Insulin receptor (Homo sapiens) (P06213 763-1382 limits assumed): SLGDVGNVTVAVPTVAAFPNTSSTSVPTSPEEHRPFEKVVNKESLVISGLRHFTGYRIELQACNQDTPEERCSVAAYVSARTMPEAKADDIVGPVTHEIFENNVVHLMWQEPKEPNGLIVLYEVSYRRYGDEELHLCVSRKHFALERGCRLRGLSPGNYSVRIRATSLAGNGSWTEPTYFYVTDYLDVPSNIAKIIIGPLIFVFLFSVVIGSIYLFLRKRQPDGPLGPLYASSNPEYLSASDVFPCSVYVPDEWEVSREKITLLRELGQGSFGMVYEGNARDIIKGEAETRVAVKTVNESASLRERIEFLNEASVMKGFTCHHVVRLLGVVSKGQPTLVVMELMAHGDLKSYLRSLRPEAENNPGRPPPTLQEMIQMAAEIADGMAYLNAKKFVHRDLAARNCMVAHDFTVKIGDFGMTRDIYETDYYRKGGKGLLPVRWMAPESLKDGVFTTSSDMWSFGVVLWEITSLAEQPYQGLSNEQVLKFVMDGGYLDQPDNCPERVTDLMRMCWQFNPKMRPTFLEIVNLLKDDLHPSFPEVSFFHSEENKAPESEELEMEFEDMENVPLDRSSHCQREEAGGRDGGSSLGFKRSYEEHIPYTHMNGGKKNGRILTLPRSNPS
# Chain of Insulin-like growth factor 1 receptor (Homo sapiens) (P08069 31-736 limits assumed): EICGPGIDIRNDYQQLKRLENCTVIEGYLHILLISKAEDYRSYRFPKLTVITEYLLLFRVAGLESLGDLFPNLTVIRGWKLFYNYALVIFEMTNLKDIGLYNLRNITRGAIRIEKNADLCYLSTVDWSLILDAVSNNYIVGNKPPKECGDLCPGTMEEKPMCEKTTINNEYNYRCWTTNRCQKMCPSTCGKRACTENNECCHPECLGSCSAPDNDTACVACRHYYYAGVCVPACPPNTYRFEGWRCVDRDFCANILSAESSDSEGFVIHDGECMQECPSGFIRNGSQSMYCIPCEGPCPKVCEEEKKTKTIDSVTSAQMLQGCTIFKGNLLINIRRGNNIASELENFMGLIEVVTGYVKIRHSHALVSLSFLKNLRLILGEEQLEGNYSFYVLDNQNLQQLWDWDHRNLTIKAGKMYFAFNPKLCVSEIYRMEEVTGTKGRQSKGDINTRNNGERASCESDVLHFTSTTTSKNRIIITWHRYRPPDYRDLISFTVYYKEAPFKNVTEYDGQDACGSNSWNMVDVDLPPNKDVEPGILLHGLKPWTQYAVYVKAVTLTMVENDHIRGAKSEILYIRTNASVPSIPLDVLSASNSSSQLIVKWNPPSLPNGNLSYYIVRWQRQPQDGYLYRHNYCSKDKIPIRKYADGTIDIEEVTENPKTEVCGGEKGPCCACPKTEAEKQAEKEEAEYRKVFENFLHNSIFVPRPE
# Chain of Insulin-like growth factor 1 receptor (Homo sapiens) (P08069 741-1367 limits assumed): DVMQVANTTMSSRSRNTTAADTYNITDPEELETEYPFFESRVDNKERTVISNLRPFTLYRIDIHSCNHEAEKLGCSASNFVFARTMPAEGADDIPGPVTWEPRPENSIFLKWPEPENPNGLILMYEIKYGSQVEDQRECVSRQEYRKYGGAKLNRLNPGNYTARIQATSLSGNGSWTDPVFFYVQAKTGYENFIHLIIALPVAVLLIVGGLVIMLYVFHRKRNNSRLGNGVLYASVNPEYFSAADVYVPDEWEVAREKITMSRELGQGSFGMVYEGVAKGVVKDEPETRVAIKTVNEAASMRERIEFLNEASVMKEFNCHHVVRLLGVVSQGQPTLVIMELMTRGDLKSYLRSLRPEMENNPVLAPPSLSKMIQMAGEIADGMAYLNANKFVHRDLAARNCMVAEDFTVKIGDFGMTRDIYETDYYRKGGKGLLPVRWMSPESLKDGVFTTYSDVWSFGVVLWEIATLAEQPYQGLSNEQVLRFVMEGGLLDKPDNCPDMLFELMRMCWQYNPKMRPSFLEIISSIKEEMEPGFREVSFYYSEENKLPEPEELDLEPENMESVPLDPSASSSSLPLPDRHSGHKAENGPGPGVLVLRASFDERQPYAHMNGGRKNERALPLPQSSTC
smiles,measurement,setting,value
O=C1NC(=O)/C(=C/c2ccc3c(c2)OC(F)(F)O3)S1,residual activity,[1],67%
same,residual activity,[2],95%
same,residual activity,[3],89%
same,residual activity,[4],113%
same,residual activity,[5],102%
same,residual activity,[6],112%
same,residual activity,[7],107%
same,residual activity,[8],111%
same,residual activity,[9],92%
same,residual activity,[10],111%
